Data as given in PubChem BioAssay AID1159580 (chemical genetic matrix, 2015).
Screen size: about 5,500 compounds; about 2,000 (36%) were called active. Inconclusive results (about 18%) are left out. Cut-off read from the data, not from the text of the source: active = normalized growth mostly below about 0.91 (no sharp cut-off); inconclusive = no clear call, values can overlap the other calls; inactive = mostly above about 0.92. The list shows a part of the results.

Assay: chemical genetic growth profiling, strain panel (AID 1159580);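 note: tested at 20 µM; growth read once vehicle control cultures reached saturation at 30 °C; 1 = growth at the plate median or of vehicle wells; lower values mean less growth of the strain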
Conditions: growth OD

Measured: normalized growth

CCC(C(=O)O)c1ccccc1 (configuration not stated)
inactive: S. cerevisiae deletion strains, locus YJR075W, strain HOC1, active compounds read low 1 | S. cerevisiae deletion strains, locus YKL009W, strain mrt4, active compounds read low 1.01 | S. cerevisiae deletion strains, locus YKL068W, active compounds read low 0.976 | S. cerevisiae deletion strains, locus YKL085W, strain MDH1 (second series), active compounds read low 0.981 | S. cerevisiae deletion strains, locus YKL085W, strain MDH1, active compounds read low 0.981 | S. cerevisiae deletion strains, locus YKL160W, strain elf1, active compounds read low 0.996 | S. cerevisiae deletion strains, locus YKL190W, strain CNB1, active compounds read low 1.01 | S. cerevisiae deletion strains, locus YKR001C, strain vps1, active compounds read low 0.987 | S. cerevisiae deletion strains, locus YKR026C, strain gcn3, active compounds read low 0.99 | S. cerevisiae deletion strains, locus YKR091W, strain srl3, active compounds read low 0.99 | S. cerevisiae deletion strains, locus YLL001W, strain dnm1, active compounds read low 0.986 | S. cerevisiae deletion strains, locus YLL026W, active compounds read low 0.977 | S. cerevisiae deletion strains, locus YLL041C, strain sdh2, active compounds read low 1 | S. cerevisiae deletion strains, locus YLR027C, strain aat2, active compounds read low 1 | S. cerevisiae deletion strains, locus YLR039C, strain RIC1, active compounds read low 0.958 | S. cerevisiae deletion strains, locus YLR058C, strain SHM2, active compounds read low 1 | S. cerevisiae deletion strains, locus YLR102C, strain apc9, active compounds read low 0.995 | S. cerevisiae deletion strains, locus YLR113W, strain HOG1, active compounds read low 0.912 | S. cerevisiae deletion strains, locus YLR221C, strain rsa3, active compounds read low 0.992 | S. cerevisiae deletion strains, locus YLR258W, strain gsy2, active compounds read low 1 | S. cerevisiae deletion strains, locus YLR262C, strain YPT6 (second series), active compounds read low 1.01 | S. cerevisiae deletion strains, locus YLR262C, strain YPT6, active compounds read low 0.966 | S. cerevisiae deletion strains, locus YLR268W, strain sec22, active compounds read low 1.01 | S. cerevisiae deletion strains, locus YLR320W, strain mms22, active compounds read low 0.989 | S. cerevisiae deletion strains, locus YLR330W, strain CHS5, active compounds read low 1 | S. cerevisiae deletion strains, locus YLR342W, strain FKS1 (second series), active compounds read low 0.994 | S. cerevisiae deletion strains, locus YLR342W, strain FKS1, active compounds read low 0.998 | S. cerevisiae deletion strains, locus YLR357W, strain rsc2, active compounds read low 0.951 | S. cerevisiae deletion strains, locus YLR370C, strain arc18, active compounds read low 0.977 | S. cerevisiae deletion strains, locus YLR371W, strain rom2, active compounds read low 1.01 | S. cerevisiae deletion strains, locus YLR384C, strain iki3, active compounds read low 0.97 | S. cerevisiae deletion strains, locus YLR418C, strain cdc73, active compounds read low 1.03 | S. cerevisiae deletion strains, locus YML016C, strain PPZ1, active compounds read low 1 | S. cerevisiae deletion strains, locus YML032C, strain rad52, active compounds read low 0.997 | S. cerevisiae deletion strains, locus YML120C, strain ndi1, active compounds read low 0.979 | S. cerevisiae deletion strains, locus YML124C, strain tub3, active compounds read low 1 | S. cerevisiae deletion strains, locus YMR058W, strain fet3, active compounds read low 0.986 | S. cerevisiae deletion strains, locus YMR078C, strain ctf18, active compounds read low 0.996 | S. cerevisiae deletion strains, locus YMR125W, strain sto1, active compounds read low 0.977 | S. cerevisiae deletion strains, locus YMR129W, active compounds read low 0.992 | S. cerevisiae deletion strains, locus YMR205C, strain PFK2, active compounds read low 0.996 | S. cerevisiae deletion strains, locus YMR223W, strain ubp8, active compounds read low 1 | S. cerevisiae deletion strains, locus YMR231W, strain pep5, active compounds read low 0.992 | S. cerevisiae deletion strains, locus YMR263W, strain SAP30, active compounds read low 1.01 | S. cerevisiae deletion strains, locus YMR307W, strain GAS1, active compounds read low 1.07 | S. cerevisiae deletion strains, locus YNL067W, strain RPL9B, active compounds read low 1.03 | S. cerevisiae deletion strains, locus YNL071W, strain lat1, active compounds read low 0.989 | S. cerevisiae deletion strains, locus YNL128W, strain TEP1, active compounds read low 1.02 | S. cerevisiae deletion strains, locus YNL153C, strain GIM3, active compounds read low 1 | S. cerevisiae deletion strains, locus YNL183C, strain NPR1, active compounds read low 0.905 | S. cerevisiae deletion strains, locus YNL209W, strain ssb2, active compounds read low 0.989 | S. cerevisiae deletion strains, locus YNL233W, strain BNI4, active compounds read low 0.999 | S. cerevisiae deletion strains, locus YNL248C, strain rpa49, active compounds read low 0.984 | S. cerevisiae deletion strains, locus YNL250W, strain rad50, active compounds read low 0.975 | S. cerevisiae deletion strains, locus YNL271C, strain bni1, active compounds read low 0.988 | S. cerevisiae deletion strains, locus YNL298W, strain CLA4, active compounds read low 0.989 | S. cerevisiae deletion strains, locus YNL307C, strain MCK1, active compounds read low 0.999 | S. cerevisiae deletion strains, locus YNL322C, strain KRE1 (second series), active compounds read low 0.972 | S. cerevisiae deletion strains, locus YNL322C, strain KRE1, active compounds read low 1 | S. cerevisiae deletion strains, locus YNR049C, strain mso1, active compounds read low 1.01 | S. cerevisiae deletion strains, locus YNR052C, strain pop2, active compounds read low 0.99 | S. cerevisiae deletion strains, locus YOL006C, strain TOP1, active compounds read low 1.03 | S. cerevisiae deletion strains, locus YOL012C, strain htz1 2.17 | S. cerevisiae deletion strains, locus YOL147C, strain pex11, active compounds read low 0.998 | S. cerevisiae deletion strains, locus YOR001W, strain rrp6, active compounds read low 0.974 | S. cerevisiae deletion strains, locus YOR061W, strain CKA2, active compounds read low 1 | S. cerevisiae deletion strains, locus YOR069W, strain VPS5, active compounds read low 1 | S. cerevisiae deletion strains, locus YOR070C, strain gyp1, active compounds read low 0.976 | S. cerevisiae deletion strains, locus YOR080W, strain dia2, active compounds read low 0.984 | S. cerevisiae deletion strains, locus YOR083W, strain WHI5, active compounds read low 0.994 | S. cerevisiae deletion strains, locus YOR106W, strain vam3, active compounds read low 0.989 | S. cerevisiae deletion strains, locus YOR136W, strain idh2, active compounds read low 1.01 | S. cerevisiae deletion strains, locus YOR144C, strain elg1, active compounds read low 0.999 | S. cerevisiae deletion strains, locus YOR184W, strain ser1, active compounds read low 0.992 | S. cerevisiae deletion strains, locus YOR231W, strain MKK1, active compounds read low 0.951 | S. cerevisiae deletion strains, locus YOR265W, strain rbl2, active compounds read low 1 | S. cerevisiae deletion strains, locus YOR270C, strain vph1, active compounds read low 1.02 | S. cerevisiae deletion strains, locus YOR290C, strain snf2, active compounds read low 0.976 | S. cerevisiae deletion strains, locus YOR316C, strain cot1, active compounds read low 1 | S. cerevisiae deletion strains, locus YPL051W, strain arl3, active compounds read low 0.964 | S. cerevisiae deletion strains, locus YPL055C, strain LGE1, active compounds read low 1.03 | S. cerevisiae deletion strains, locus YPL078C, strain atp4, active compounds read low 0.974 | S. cerevisiae deletion strains, locus YPL106C, strain sse1, active compounds read low 0.97 | S. cerevisiae deletion strains, locus YPL240C, strain hsp82, active compounds read low 0.988 | S. cerevisiae deletion strains, locus YPL241C, strain CIN2, active compounds read low 1.01 | S. cerevisiae deletion strains, locus YPL256C, strain CLN2, active compounds read low 0.907 | S. cerevisiae deletion strains, locus YPR119W, strain clb2, active compounds read low 0.994 | S. cerevisiae deletion strains, locus YPR141C, strain kar3, active compounds read low 0.976 | S. cerevisiae deletion strains, locus YPR163C, strain tif3, active compounds read low 1 | S. cerevisiae deletion strains, locus YPR167C, strain met16, active compounds read low 0.999 | S. cerevisiae deletion strains, strain wtn01, active compounds read low 0.999 | S. cerevisiae strains, strain wild type, active compounds read low 1
